PubChem BioAssay AID1159580 (chemical genetic matrix, 2015)
The whole screen tested about 5,500 compounds, of which about 2,000 (36%) were called active. Roughly 18% stayed inconclusive and do not appear here. The list shows a part of the results. Unmarked numbers belong to inactive results. Cut-off read from the data, not from the text of the source: active = normalized growth mostly below about 0.91 (no sharp cut-off); inconclusive = no clear call, values can overlap the other calls; inactive = mostly above about 0.92.

Assay: chemical genetic growth profiling, strain panel (AID 1159580);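 note: tested at 20 µM; growth read once vehicle control cultures reached saturation at 30 °C; 1 = growth at the plate median or of vehicle wells; lower values mean less growth of the strain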
Settings: S. cerevisiae deletion strains, growth OD

O=C(NCC(c1ccccc1)c1c[nH]c2ccccc12)c1ccc(C(F)(F)F)cc1 (stereo not given)
normalized growth (locus YAR019C, strain CDC15, hits give low values): 0.974 | normalized growth (locus YBL105C, strain PKC1, hits give low values): 0.98 | normalized growth (locus YBR135W, strain CKS1, hits give low values): 0.998 | normalized growth (locus YBR136W, strain MEC1, hits give low values): 0.986 | normalized growth (locus YBR160W, strain CDC28, hits give low values): 0.981 | normalized growth (locus YDL017W, strain CDC7, hits give low values): 0.985 | normalized growth (locus YDL028C, strain MPS1, hits give low values): 0.993 | normalized growth (locus YDL101C, strain DUN1, hits give low values): 0.985 | normalized growth (locus YDL108W, strain KIN28, hits give low values): 0.992 | normalized growth (locus YDL132W, strain cdc53, hits give low values): 0.992 | normalized growth (locus YDL214C, strain PRR2, hits give low values): 1.15 | normalized growth (locus YDR052C, strain DBF4, hits give low values): 0.993 | normalized growth (locus YDR054C, strain cdc34, hits give low values): 0.984 | normalized growth (locus YDR226W, strain ADK1, hits give low values): 0.971 | normalized growth (locus YDR477W, strain SNF1, hits give low values): 0.98 | normalized growth (locus YER123W, strain YCK3, hits give low values): 0.971 | normalized growth (locus YER133W, strain GLC7, hits give low values): 0.979 | normalized growth (locus YFL009W, strain cdc4, hits give low values): 1.04 | normalized growth (locus YFL029C, strain CAK1, hits give low values): 0.989 | normalized growth (locus YFR003C, strain YPI1, hits give low values): 1.01 | normalized growth (locus YFR019W, strain FAB1, hits give low values): 0.984 | normalized growth (locus YFR028C, strain CDC14, hits give low values): 0.979 | normalized growth (locus YGR040W, strain KSS1, hits give low values): 1 | normalized growth (locus YGR052W, strain FMP48, hits give low values): 1.02 | normalized growth (locus YGR092W, strain DBF2, hits give low values): 0.993 | normalized growth (locus YHR030C, strain SLT2, hits give low values): 0.807 (active) | normalized growth (locus YHR079C, strain IRE1, hits give low values): 0.981 | normalized growth (locus YHR082C, strain KSP1, hits give low values): 1.04 | normalized growth (locus YHR205W, strain SCH9, hits give low values): 1.01 | normalized growth (locus YIL147C, strain SLN1, hits give low values): 0.985 | normalized growth (locus YJL095W, strain BCK1, hits give low values): 0.996 | normalized growth (locus YJL128C, strain PBS2, hits give low values): 0.932 | normalized growth (locus YJL157C, strain FAR1, hits give low values): 0.989 | normalized growth (locus YJR016C, strain ILV3, hits give low values): 0.99 | normalized growth (locus YJR066W, strain TOR1 (second series), hits give low values): 0.97 | normalized growth (locus YJR066W, strain TOR1, hits give low values): 0.998 | normalized growth (locus YKL048C, strain ELM1, hits give low values): 1 | normalized growth (locus YKL067W, strain YNK1, hits give low values): 0.948 | normalized growth (locus YKL101W, strain HSL1, hits give low values): 0.969 | normalized growth (locus YKL193C, strain SDS22, hits give low values): 0.994 | normalized growth (locus YKL203C, strain TOR2, hits give low values): 1.08 | normalized growth (locus YLR113W, strain HOG1, hits give low values): 0.859 (active) | normalized growth (locus YLR133W, strain CKI1, hits give low values): 0.992 | normalized growth (locus YLR403W, strain SFP1, hits give low values): 0.985 | normalized growth (locus YML070W, strain DAK1, hits give low values): 0.979 | normalized growth (locus YMR001C, strain CDC5, hits give low values): 0.991 | normalized growth (locus YMR205C, strain PFK2 (second series), hits give low values): 0.981 | normalized growth (locus YMR277W, strain FCP1, hits give low values): 0.965 | normalized growth (locus YNL006W, strain LST8, hits give low values): 1.01 | normalized growth (locus YNL020C, strain ARK1, hits give low values): 0.982 | normalized growth (locus YNL161W, strain CBK1, hits give low values): 0.995 | normalized growth (locus YNL183C, strain NPR1, hits give low values): 1.02 | normalized growth (locus YNL207W, strain RIO2, hits give low values): 0.979 | normalized growth (locus YNL222W, strain SSU72, hits give low values): 0.986 | normalized growth (locus YNL307C, strain MCK1 (second series), hits give low values): 0.954 | normalized growth (locus YOL078W, strain AVO1, hits give low values): 0.99 | normalized growth (locus YOL136C, strain PFK27, hits give low values): 0.963 | normalized growth (locus YOR061W, strain CKA2, hits give low values): 0.995 | normalized growth (locus YOR119C, strain RIO1, hits give low values): 1.02 | normalized growth (locus YOR231W, strain MKK1, hits give low values): 1.02 | normalized growth (locus YOR329C, strain SCD5, hits give low values): 0.995 | normalized growth (locus YPL031C, strain PHO85, hits give low values): 0.993 | normalized growth (locus YPL153C, strain RAD53, hits give low values): 0.967 | normalized growth (locus YPL204W, strain HRR25, hits give low values): 0.96 | normalized growth (locus YPL209C, strain IPL1, hits give low values): 0.994 | normalized growth (locus YPL256C, strain CLN2, hits give low values): 0.909 | normalized growth (locus YPR025C, strain CCL1, hits give low values): 0.997 | normalized growth (locus YPR106W, strain ISR1, hits give low values): 0.976 | normalized growth (locus YPR111W, strain DBF20, hits give low values): 0.956 | normalized growth (strain NNK1, hits give low values): 0.988 | normalized growth (strain TSCII, hits give low values): 0.978

N[C@@H](Cc1c[nH]c2ccccc12)C(=O)O
normalized growth (locus YAL040C, strain CLN3, hits give low values): 1.02 | normalized growth (locus YCL061C, strain MRC1 (second series), hits give low values): 1 | normalized growth (locus YDR150W, strain NUM1, hits give low values): 1.01 | normalized growth (locus YDR363W, strain ESC2, hits give low values): 1.01 | normalized growth (locus YER002W, strain NOP16, hits give low values): 1.01 | normalized growth (locus YGR078C, strain PAC10, hits give low values): 1 | normalized growth (locus YGR229C, strain SMI1, hits give low values): 1.03 | normalized growth (locus YMR307W, strain GAS1, hits give low values): 0.991 | normalized growth (locus YNL128W, strain TEP1, hits give low values): 1 | normalized growth (locus YNL175C, strain NOP13, hits give low values): 0.997 | normalized growth (locus YNL197C, strain WHI3, hits give low values): 0.996 | normalized growth (locus YNL224C, strain SQS1, hits give low values): 1.01 | normalized growth (locus YOR083W, strain WHI5 (second series), hits give low values): 0.996 | normalized growth (locus YPL241C, strain CIN2, hits give low values): 1.01
